SARS PLP yeast – blocks SARS-CoV papain-like protease in a yeast assay; S. cerevisiae expressing SARS-CoV PLpro, growth rescue; Potency, µM (highest dose often 32.9 µM), without a hit: at the top dose activity, positive = growth rescue, most hits filed as activators; actives 0.19% (n = 330,000); calls by dose curve; also: 0% is about no effect; nearly all actives have a fitted effect of over 55% in size
TbPYK inhibitor – inhibitors of Trypanosoma brucei pyruvate kinase | TbPYK enzyme, Kinase-Glo Plus ATP luminescence, 45 min | AID 624173 | actives 0.12% (n = 410,000) | Potency, µM (series often up to 76.8 µM), without a hit: at the top dose activity, negative = inhibition, most hits filed as inhibitors | Q57TT1; also: % is scaled to controls: 0 for no effect and ±100 for the full control effect; nearly all actives have a fitted effect of over 50% in size
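Quantitative HTS: titrated library compounds versus trypanosomal pyruvate kinase in TEA buffer (pH 7.2) containing KCl, MgCl2, BSA and Tween-20. Reactions were initiated with ADP, 130 uM final. Kinase-Glo Plus luminescence was read after 45 min at RT.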
RE007 growth inh – less growth of the S. pombe RE007 Vpr strain; S. pombe RE007 Vpr strain, BacTiter-Glo ATP luminescence, 24 h; Potency, µM (top dose mostly 92.2 µM), for inactives: at the highest dose activity change, negative = less growth, most hits filed as inhibitors; actives 0.21% (n = 360,000); AID 651644; active = well fitted falling curve with a large enough effect; inconclusive = small, poorly fitted or top-dose-only effect; inactive = no such curve, though single readings can be large or run the other way; also: % is scaled to controls: 0 for no effect and ±100 for the full control effect; nearly all actives have a fitted effect of over 50% in size
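Fission yeast RE007 carrying one integrated HIV-1 vpr copy, seeded at OD 0.01 in PMG+AL medium with 23 nL pinned compound. Grown 24 h at 30 degrees; viability read by BacTiter-Glo luminescence after 5 min.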
LmPK inh – LmPK (Leishmania mexicana) enzyme inhibition | Potency, µM (top dose mostly 57.5 µM), for inactives: at the top dose activity change, negative = inhibition, hits mostly inhibitors | Q27686 | actives 0.37% (n = 290,000) | purified LmPK, Kinase-Glo ATP luminescence, 1 h; also: % is scaled to controls: 0 for no effect and ±100 for the full control effect
Target sequence (Q27686 whole entry, looked up): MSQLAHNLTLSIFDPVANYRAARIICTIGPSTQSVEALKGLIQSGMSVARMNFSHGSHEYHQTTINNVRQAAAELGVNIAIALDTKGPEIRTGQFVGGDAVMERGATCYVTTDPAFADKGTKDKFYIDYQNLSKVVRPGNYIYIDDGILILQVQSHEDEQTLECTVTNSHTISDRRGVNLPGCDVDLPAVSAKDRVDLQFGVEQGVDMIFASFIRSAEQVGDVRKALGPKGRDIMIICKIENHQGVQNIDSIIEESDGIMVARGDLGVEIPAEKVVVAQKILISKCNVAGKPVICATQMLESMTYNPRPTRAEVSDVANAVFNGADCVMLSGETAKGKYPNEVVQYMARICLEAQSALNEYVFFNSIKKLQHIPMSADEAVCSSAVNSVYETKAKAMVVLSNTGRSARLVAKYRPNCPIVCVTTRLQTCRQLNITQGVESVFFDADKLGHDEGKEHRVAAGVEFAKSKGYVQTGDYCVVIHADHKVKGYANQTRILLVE
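Pyruvate kinase activity monitored as ATP production (luciferase luminescence). Conditions: 0.1 nM enzyme, 0.5 mM PEP, 0.1 mM ADP, 1 h, RT; normalized against uninhibited and no-enzyme wells.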
NS1 inh – influenza NS1 inhibition. Potency, µM (top dose mostly 46.1 µM), for the others: at the highest dose activity, positive = more growth. actives 0.4% (n = 270,000); calls by dose curve; also: actives are rising curves; nearly all actives have a fitted effect of over 50% in size
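S. cerevisiae expressing influenza A NS1, grown in glucose, washed, then diluted 1:100 into pH 6.0 -URA galactose medium with 23 nl compound. Growth recovery read as OD600; NS1-free strain serves as control.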
Sm TGR block – S. mansoni TGR enzyme inhibition; Q962Y6; purified TGR, DTNB reduction, TNB absorbance 405 nm; Potency, µM (highest dose often 114 µM), without a hit: top-dose activity change, negative = inhibition, most hits filed as inhibitors; actives 3% (n = 360,000); AID 485364; also: % is scaled to controls: 0 for no effect and ±100 for the full control effect; nearly all actives have a fitted effect of over 60% in size
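TGR 20 nM + NADPH 100 uM (dispensed conc.), cpd preinc 15 min RT; start with NADPH (500 uM addition) then DTNB (15 mM addition). Kinetic TNB absorbance, 405 nm filter. Four-parameter Hill fit across titration.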
The depositor's hits bear a star; ? = inconclusive; · = no result given; [ ] = dose if it differs, or a comment. The list is not random: actives were taken first. Their share in the collection is about 3.3%. Unless noted, calls follow the shape of the dose curve; as a rule, active = well fitted curve in the direction sought with a large enough effect; inconclusive = small, poorly fitted or top-dose-only effect, or another doubt; inactive = no such curve, though single readings can be large; an effect the other way counts as inactive or inconclusive. Potency is read from the fitted curve at half-maximal effect.

SMILES	SARS PLP yeast	TbPYK inhibitor	RE007 growth inh	LmPK inh	NS1 inh	Sm TGR block
CCC1(CCSC(=N)N)C(=O)NC(=O)NC1=O	·	·	·	·	-5%	·
Cc1ccc(S(=O)(=O)Nc2ccc(O)c3ccccc23)c(C)c1	-6%	-20%	-10%	8.9µM*	-5%	8.9µM*
Cc1[nH]c2ccccc2c1C(c1ccncc1)N1CCN(c2ccc(F)cc2)CC1 (stereo unspecified)	12%	5%	-5%	6%	7%	8.9µM*
C=CCN=C1N[C@@H](c2ccc(Br)cc2)C(C(=O)OC)=C(C)N1Cc1ccccc1	-1%	·	·	-7%	4%	-11%
COc1ccc(NC(=O)CSc2ncc3c(n2)-c2ccccc2N(Cc2ccc(C)cc2)S3(=O)=O)cc1Cl	·	7%	·	·	·	-3%
Cc1cc(=O)n(Cc2cccc(Cl)c2)c2c1c(C)nn2C	·	1%	·	·	·	8%
CC(=O)N1CCN=C1SCc1ccccc1Cl	11%	5%	-12%	7%	5%	-8%
CCOC(=O)/C=C/C(=O)OCC(=O)Nc1c(Cl)cccc1Cl	-3%	7%	-12%	7%	·	20µM*
Cc1ccc(-c2nc3c(c(=O)c4ccccc4n3C)c(=O)n2Cc2ccco2)cc1	1%	28%	-12%	5%	7%	32µM*
Cc1csc(NC(=O)c2sccc2C)n1	-5%	-28%	-27%	14µM*	-1%	-1%
CCc1nnc(SC(CC)C(=O)Nc2cccc(OC)c2)c2cc3oc(C)cc3n12 (stereo unspecified)	·	2%	·	·	·	3%
c1cc2c3c(cccc3c1)NC(c1ccc3c(c1)OCO3)N2	-1%	-11%	4%	0%	-2%	18µM*
Cc1nc2nc(SCC(=O)NCc3ccccc3)nn2c(C)c1Cc1ccccc1	·	-1%	·	·	·	17%
Cc1ccc(CNC(=O)CCS(=O)(=O)c2cc(Br)cc3c2N(C(=O)C2CC2)CC3)cc1	·	5%	·	·	·	-4%
CC1(C(=O)NNC(=O)c2ccc(=O)oc2)CC1Br (stereo unspecified)	-1%	2%	-8%	9%	4%	10µM*
COc1cccc(C(=O)N2c3nc(-c4ccco4)nn3C3(CCCCC3)[C@@H]3CCCC[C@@H]32)c1	·	-18%	·	·	·	7.9µM*
CCC(=O)N1CCN(c2cc3c(cc2F)c(=O)c(C(=O)O)cn3CC)CC1	·	2%	-16%	·	7%	·
Cc1nc(SCC(=O)Nc2c(C)n(C)n(-c3ccccc3)c2=O)c(C#N)c(C)c1C	-1%[6.58 µM]	-13%	-7%	·	·	-10%
O=S(=O)(Cc1ccccc1Cl)Nc1ccccn1	4%	4%	11%	-6%	0%	25µM*
Cc1ccc(-c2nnc(SCC(=O)c3ccc(Cl)cc3)n2-c2ccccc2)cc1	·	-9%	·	·	·	-2%
Cc1ccc(S(=O)(=O)N/N=C\c2ccc(C)o2)cc1	-6%	6%	-4%	1%	23%	35µM*
CC(C)c1ccc2c(c1)NC(c1ccc(F)cc1)=NC(c1cccs1)=N2	·	1%	·	·	·	-2%
COc1ccc(N2CCN(C(c3ccccc3)c3sc4nc(-c5ccco5)nn4c3O)CC2)cc1 (stereo unspecified)	·	-3%	·	·	·	3%
CCCCC(=O)Nc1ccc(C(=O)OCc2cc(=O)n3ccsc3n2)cc1	·	4%	·	·	·	5%
O=C(COc1ccc(F)cc1)N1CCCCCCC1	-3%	-2%	19%	1%	-3%	-8%
O=C(Nc1nc2n(n1)C(c1ccccc1)C=C(c1ccc(Cl)cc1)N2)c1ccco1 (stereo unspecified)	·	3%	·	·	·	14µM*
COc1ccc(Cl)cc1NC(=O)CCCn1c(C)c2cnn(-c3ccccc3)c(=O)c2c1C	·	-7%	·	·	·	?
CC(=O)c1cccc(OCc2cc(C(=O)N3CC4C[C@@H]5CC3C[C@H](C4)C5)no2)c1	-4%	0%	-5%	4%	-16%	32µM*
CC1=CC(C)(C)N2C(=O)C(=Nc3ccc(O)cc3)c3cccc1c32	-1%	-14%	-16%	-12%	-48%	10µM*
